According to PubChem BioAssay (NCATS):
Results filed as inconclusive are left out. Entries that show only a call come without a potency. A number with no mark means an inactive call. Calls of active or inactive are those of the source. Calls come from the whole dose curve; as a rule, active = well fitted cell-killing curve with a large enough effect; inconclusive = small, poorly fitted or top-dose-only effect, or effect the other way; inactive = no such curve, though single readings can be large or run the other way.

Test: Viability qHTS for spleen associated tyrosine kinase inhibitor (SYKi) naive MV4-11 cells (AID 1963823); note: nearly all actives have a fitted effect of over 40% in size
Conditions: MV4-11 AML viability, CellTiter-Glo luminescence, 72 h; series mostly up to 45 µM
Summary of the method: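 SYK inhibitor-naive MV4-11 cells, 500 per well, exposed to compounds for 72 hr at 37 C, 5% CO2. Viability read as CellTiter-Glo luminescence after 10 min at room temperature.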
Potency is the fitted concentration of half-maximal effect.

| Structure (SMILES) | Potency | viability (% of control) |
| --- | --- | --- |
| Cc1nc2cc(-c3cc(F)cc(C#N)c3)ccc2s1 | inactive |  |
| CCc1ccc2nc(Nc3cc(Cc4ccccc4)nc(NC4CCC(O)CC4)n3)sc2c1 (stereo not drawn) | 8.33 µM (active) |  |
| CC(C)=CCc1cc(C(O)C2NC(=O)CNC(=O)C(Cc3c[nH]c4ccccc34)NC(=O)C3CCCN3C(=O)CNC(=O)C(C(C)C)NC(=O)CNC2=O)ccc1O (stereo not drawn) |  | 78.4% [at 9.25 µM] |
| C=CC1(C)C=C2CCC3C(C)(C)C(O[C@@H]4O[C@@H](CO)[C@H](O)[C@H]4O)CCC3(C)C2CC1O[C@@H]1O[C@H](C)[C@H](O)[C@H](O)[C@H]1O (stereo partly drawn) | inactive |  |
| O=C1C=CC2OC(c3ccccc3)C(O)C2O1 (stereo not drawn) | 6.51 µM (active) |  |
| CC1(C)CCC[C@]2(C)[C@H]3CC(=O)O[C@]3(C)CC[C@@H]12 | inactive |  |
| N#C/C(=C1\Nc2ccccc2S1)c1ccnc(NCCc2cccnc2)n1 | 2.31 µM (active) |  |
| CC1=C2CC(=O)C(C)CC/C=C(\C)CC2(O)OC1=O (stereo not drawn) | inactive |  |
| C=C1CCC2C(C)(C)C(O)CCC2(C)C1CCC(C)CCO (stereo not drawn) | 9.04 µM (active) |  |
| COC(=O)C1=CO[C@@H](O[C@@H]2O[C@H](CO[C@@H]3O[C@H](COC(=O)/C=C/c4ccc(O)cc4)[C@@H](O)[C@H](O)[C@H]3O)[C@@H](O)[C@H](O)[C@H]2O)[C@@H]2C(CO)=CC[C@H]12 | inactive |  |
| Oc1cccc(Nc2ccnc3cc(-c4cccc(CN5CCOCC5)c4)sc23)c1 | 0.291 µM (active) |  |
| CC(C)(C)c1ccc(S(=O)(=O)NCc2ccc(C(=O)Nc3cccnc3)cc2)cc1 | 0.231 µM (active) |  |
| C[C@@H]1O[C@@H](O[C@H]2[C@H](O[C@H]3[C@H](O[C@H]4CC[C@@]5(C)C(CC[C@]6(C)C5CC=C5[C@@H]7CC(C)(C(=O)O)C[C@@H](O)[C@]7(C)CC[C@]56C)[C@@]4(C)CO)O[C@H](C(=O)O)[C@@H](O)[C@@H]3O)O[C@H](CO)[C@H](O)[C@@H]2O)[C@H](O)[C@H](O)[C@H]1O (stereo partly drawn) |  | 58.7% [at 9.25 µM] |
| C[C@]12CCC(=O)C=C1[C@@H](O)C[C@@H]1[C@@H]2[C@@H](O)C[C@@]2(C)[C@H]1CC[C@]2(O)C(=O)CO | inactive |  |
| C[C@@H]1O[C@@H](O[C@H]2[C@@H]3C=CO[C@@H](O[C@@H]4O[C@H](CO)[C@@H](O)[C@H](O)[C@H]4O)[C@@H]3[C@@]3(CO)O[C@@H]23)[C@H](OC(=O)/C=C/c2ccc(O)cc2)[C@H](O)[C@H]1O | inactive |  |
| COC(=O)C1=COC(OC2OC(CO)C(O)C(O)C2O)C2C1C=CC2(O)CO (stereo not drawn) | inactive |  |
| O=C(OC1CN2CCC1CC2)N1CCc2ccccc2C1c1ccccc1 (stereo not drawn) | 18.4 µM (active) |  |
| CCCCCc1ccc(/C=C/[C@H](O)[C@@H](CO)NC)cc1 | 11.6 µM (active) |  |
| COc1cc2c(cc1OC)CN(C(=O)/C=C/c1c(-c3ccccc3)n(C)c3ncccc13)CC2 | 2.59 µM (active) |  |
| COC(=O)/C=C/c1ccc(O[C@@H]2O[C@H](CO)[C@@H](O)[C@H](O)[C@H]2O)cc1 | inactive |  |
| CC(C)=C1CC2C(CCC2(C)O)C(C)(O)CC1=O (stereo not drawn) | inactive |  |
| CSc1ccc2c(c1)C(N1CCN(C)CC1)Cc1ccccc1S2 (stereo not drawn) | 11.9 µM (active) |  |
| O=C(NC1CCN(CCCCC2(C(=O)NCC(F)(F)F)c3ccccc3-c3ccccc32)CC1)c1ccccc1-c1ccc(C(F)(F)F)cc1 | 2.59 µM (active) |  |
| CCN(CC)CCCCNc1ncc2cc(-c3c(Cl)cccc3Cl)c(NC(=O)NC(C)(C)C)nc2n1 | 0.517 µM (active) |  |
| COc1ccnc2[nH]cc(C(=O)C(=O)N3CCN(C(=O)c4ccccc4)CC3C)c12 (stereo not drawn) | inactive |  |
| O=C(NC(NC(=S)Nc1ccc(F)c([N+](=O)[O-])c1)C(Cl)(Cl)Cl)C(c1ccccc1)c1ccccc1 (stereo not drawn) | 3.26 µM (active) |  |
| CCCC(NC(=O)/C(C#N)=C/c1cccc(Br)n1)c1ccccc1 (stereo not drawn) | 13 µM (active) |  |
| COc1cc(CCCO)ccc1O[C@@H]1O[C@H](CO)[C@@H](O)[C@H](O)[C@H]1O | inactive |  |

Test: Viability qHTS for spleen associated tyrosine kinase inhibitor (SYKi) drug resistant MV4-11 cells (AID 1963824); note: nearly all actives have a fitted effect of over 35% in size
Conditions: SYKi-resistant MV4-11 viability, CellTiter-Glo, 72 h; series mostly up to 45 µM
Summary of the method: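 SYK inhibitor-resistant MV4-11 AML cells, 500 per well, added to predispensed compounds and incubated 72 hr at 37 C, 5% CO2. Viability measured by CellTiter-Glo luminescence after 10 min at room temperature.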

| Structure (SMILES) | Potency | viability, % of control |
| --- | --- | --- |
| COc1cc(C2Oc3c(OC)cc(CCCO)cc3C2CO)ccc1O[C@H]1O[C@H](C)[C@@H](O)[C@H](O)[C@@H]1O (stereo partly drawn) | inactive |  |
| O=c1cc(-c2cccc(O)c2)oc2c(O)c(O)ccc12 | 16.4 µM (active) |  |
| Nc1ncnc2c1ncn2[C@H]1CCCO1 | inactive |  |
| C=CC1(C)CC(OC(=O)/C(C)=C\COC(C)=O)C(C(=C)C(=O)O)C(O)C1C(=C)CO (stereo not drawn) | inactive |  |
| CC(C)(O)C1CCC2(C)C3C(O)C4C(C13)C42CO (stereo not drawn) | inactive |  |
| CC1(C)CC[C@]2(C(=O)O)CC[C@]3(C)C(=CCC4[C@@]5(C)CC[C@H](O[C@@H]6O[C@H](CO)[C@@H](O)[C@H](O)[C@H]6O[C@@H]6O[C@H](CO)[C@@H](O)[C@H](O)[C@H]6O)[C@@](C)(CO)C5CC[C@]43C)[C@@H]2C1 (stereo partly drawn) | inactive |  |
| C=CC1C(O[C@@H]2O[C@H](CO)[C@@H](O)[C@H](O)[C@H]2O)OC=C(C(=O)OC)C1CC(=O)O (stereo partly drawn) | inactive |  |
| CS(=O)(=O)N(CC(=O)NCC1CC1)c1cc(C(F)(F)F)ccc1Cl | inactive |  |
| COC(O)(CC(C)C)C1Oc2cc(C)[nH]c(=O)c2O1 (stereo not drawn) | inactive |  |
| COc1cc(/C=C/C(=O)O[C@H]2[C@H](O)[C@@H](CO)O[C@@]2(CO)O[C@H]2O[C@H](COC(=O)c3ccc(O)cc3)[C@@H](O)[C@H](O)[C@H]2O)cc(OC)c1OC | inactive |  |
| C=CC(=O)Nc1ccc(CN2C(=O)N(c3cc(OC)cc(OC)c3)Cc3cnc(Nc4ccc(N5CCN(C)CC5)cc4)nc32)cc1 | 1.3 µM (active) |  |
| CC1=C(CCC(C)O[C@@H]2O[C@H](CO)[C@@H](O)[C@H](O)[C@H]2O)C(C)(C)CCC1=O (stereo partly drawn) | inactive |  |
| Cc1nc2cc(-c3cc(F)cc(C#N)c3)ccc2s1 | inactive |  |
| CCc1ccc2nc(Nc3cc(Cc4ccccc4)nc(NC4CCC(O)CC4)n3)sc2c1 (stereo not drawn) | 6.61 µM (active) |  |
| CC(C)=CCc1cc(C(O)C2NC(=O)CNC(=O)C(Cc3c[nH]c4ccccc34)NC(=O)C3CCCN3C(=O)CNC(=O)C(C(C)C)NC(=O)CNC2=O)ccc1O (stereo not drawn) |  | 92.7% [at 9.25 µM] |
| C=CC1(C)C=C2CCC3C(C)(C)C(O[C@@H]4O[C@@H](CO)[C@H](O)[C@H]4O)CCC3(C)C2CC1O[C@@H]1O[C@H](C)[C@H](O)[C@H](O)[C@H]1O (stereo partly drawn) | inactive |  |
| O=C1C=CC2OC(c3ccccc3)C(O)C2O1 (stereo not drawn) | 4.11 µM (active) |  |
| CC1(C)CCC[C@]2(C)[C@H]3CC(=O)O[C@]3(C)CC[C@@H]12 | inactive |  |
| N#C/C(=C1\Nc2ccccc2S1)c1ccnc(NCCc2cccnc2)n1 | 2.31 µM (active) |  |
| CC1=C2CC(=O)C(C)CC/C=C(\C)CC2(O)OC1=O (stereo not drawn) | inactive |  |

| Structure (SMILES) | Potency | viability, % of control |
| --- | --- | --- |
| C=C1CCC2C(C)(C)C(O)CCC2(C)C1CCC(C)CCO (stereo not drawn) | 12.8 µM (active) |  |
| COC(=O)C1=CO[C@@H](O[C@@H]2O[C@H](CO[C@@H]3O[C@H](COC(=O)/C=C/c4ccc(O)cc4)[C@@H](O)[C@H](O)[C@H]3O)[C@@H](O)[C@H](O)[C@H]2O)[C@@H]2C(CO)=CC[C@H]12 | inactive |  |
| Oc1cccc(Nc2ccnc3cc(-c4cccc(CN5CCOCC5)c4)sc23)c1 | 0.461 µM (active) |  |
| CC(C)(C)c1ccc(S(=O)(=O)NCc2ccc(C(=O)Nc3cccnc3)cc2)cc1 | 0.231 µM (active) |  |
| C[C@@H]1O[C@@H](O[C@H]2[C@H](O[C@H]3[C@H](O[C@H]4CC[C@@]5(C)C(CC[C@]6(C)C5CC=C5[C@@H]7CC(C)(C(=O)O)C[C@@H](O)[C@]7(C)CC[C@]56C)[C@@]4(C)CO)O[C@H](C(=O)O)[C@@H](O)[C@@H]3O)O[C@H](CO)[C@H](O)[C@@H]2O)[C@H](O)[C@H](O)[C@H]1O (stereo partly drawn) |  | 77.5% [at 9.25 µM] |
| C[C@]12CCC(=O)C=C1[C@@H](O)C[C@@H]1[C@@H]2[C@@H](O)C[C@@]2(C)[C@H]1CC[C@]2(O)C(=O)CO | inactive |  |
| C[C@@H]1O[C@@H](O[C@H]2[C@@H]3C=CO[C@@H](O[C@@H]4O[C@H](CO)[C@@H](O)[C@H](O)[C@H]4O)[C@@H]3[C@@]3(CO)O[C@@H]23)[C@H](OC(=O)/C=C/c2ccc(O)cc2)[C@H](O)[C@H]1O | inactive |  |
| COC(=O)C1=COC(OC2OC(CO)C(O)C(O)C2O)C2C1C=CC2(O)CO (stereo not drawn) | inactive |  |
| O=C(OC1CN2CCC1CC2)N1CCc2ccccc2C1c1ccccc1 (stereo not drawn) | 18.4 µM (active) |  |
| CCCCCc1ccc(/C=C/[C@H](O)[C@@H](CO)NC)cc1 | 20.6 µM (active) |  |
| COc1cc2c(cc1OC)CN(C(=O)/C=C/c1c(-c3ccccc3)n(C)c3ncccc13)CC2 | 3.66 µM (active) |  |
| COC(=O)/C=C/c1ccc(O[C@@H]2O[C@H](CO)[C@@H](O)[C@H](O)[C@H]2O)cc1 | inactive |  |
| CC(C)=C1CC2C(CCC2(C)O)C(C)(O)CC1=O (stereo not drawn) | inactive |  |
| CSc1ccc2c(c1)C(N1CCN(C)CC1)Cc1ccccc1S2 (stereo not drawn) | 26.6 µM (active) |  |
| O=C(NC1CCN(CCCCC2(C(=O)NCC(F)(F)F)c3ccccc3-c3ccccc32)CC1)c1ccccc1-c1ccc(C(F)(F)F)cc1 | 2.59 µM (active) |  |
| CCN(CC)CCCCNc1ncc2cc(-c3c(Cl)cccc3Cl)c(NC(=O)NC(C)(C)C)nc2n1 | 0.58 µM (active) |  |
| COc1ccnc2[nH]cc(C(=O)C(=O)N3CCN(C(=O)c4ccccc4)CC3C)c12 (stereo not drawn) | inactive |  |
| O=C(NC(NC(=S)Nc1ccc(F)c([N+](=O)[O-])c1)C(Cl)(Cl)Cl)C(c1ccccc1)c1ccccc1 (stereo not drawn) | 3.26 µM (active) |  |
| CCCC(NC(=O)/C(C#N)=C/c1cccc(Br)n1)c1ccccc1 (stereo not drawn) | 9.2 µM (active) |  |
| COc1cc(CCCO)ccc1O[C@@H]1O[C@H](CO)[C@@H](O)[C@H](O)[C@H]1O | inactive |  |
